From PubChem BioAssay
Pf Dd2 inh: qHTS Primary assay for Inhibitors of Plasmodium falciparum Dd2 growth in vitro; P. falciparum Dd2 growth, SYBR Green, 72 h; Potency, µM (highest dose often 28.9 µM), without a hit: at the highest dose activity, negative = inhibition, most hits filed as inhibitors; actives 4.3% (n = 120,000); active means well fitted inhibition curve with a large enough effect;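 further: plate controls were DMSO vehicle for no effect and reference drug for full effect; nearly all actives have a fitted effect of over 65% in size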
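Infected erythrocytes (Dd2, 0.3% parasitemia, 2.5% hematocrit final) are added to compound in RPMI-1640/Albumax II medium, grown 72 h at 37C in low oxygen, then lysed with saponin/Triton-X containing SYBR Green and read by fluorescence.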
* hit, by the source's call; i = inactive; [ ] = remark or other dose. Many of the other results were omitted from the sample, so hits are more common in it than they were. Potency means the concentration at half of the fitted maximal effect.

SMILES | Pf Dd2 inh
COCC1CN(C2CCC2)CC12CCN(C(=O)c1cccc(C)c1)CC2 (stereo not drawn) | 8.9µM*
Cc1cc(C)n(-c2nnc(Nc3ccc(C)c(Cl)c3)c3ccccc23)n1 | i
Cc1ccc(CN2CCSc3ccc(C(=O)NCc4ccc(OC(C)C)cc4)cc32)cc1 | -24%
O=C(c1cccc(O)c1)N1CC=C(c2cnc3cnc(-c4ccccc4)cn23)CC1 | 2µM*
Cc1ccccc1C(=O)N1CCC(c2nc3ccccc3s2)CC1 | 1.3µM*
O=C1[C@@H]2C[C@@H](O)CN2C2(CN(Cc3ccc(C(F)(F)F)cc3)C2)C(=O)N1Cc1ccccc1F | i
O=[S+]1([O-])NC2(CCCN(Cc3ccc(OC(F)(F)F)cc3)C2)CNc2ccccc21 (stereo not drawn) | i
O=C(NC1CC(=O)N(c2ccc(Cl)cc2)C1)c1ccc(S(=O)(=O)N2CCOCC2)cc1 (stereo not drawn) | i
COC(=O)[C@@H]1Cc2ncn(Cc3ccc(OC)cc3)c2CN1C(=O)c1ccc(F)cc1 | -40%[44.1 µM]
COc1ccc2cc1Nc1ccc(cc1)C[C@H](NCC1CC1)C(=O)N(C)[C@@H](C(=O)Nc1ccccc1)C2 | 4µM*
CN(C)c1ccc(NC(=O)CCSc2nc(-c3ccco3)cc(C(F)(F)F)n2)cc1 | 11µM*
COCCCn1c(C)cnc1C1CCN(C(=O)COc2ccccc2)C1 (stereo not drawn) | -18%
COc1ccc(CNC2(Cc3cc(CC(C)C)on3)COC2)cc1 | i
COc1ccc(NC(=O)C2=C(C)Nc3ncnn3C2c2ccccn2)cc1 (stereo not drawn) | 12%
O=C(NCc1cccc(Cl)c1)c1ccc2nc(N3CCCCC3)sc2c1 | i
Cc1noc(C)c1S(=O)(=O)N1CCC2(CC1)C(=O)N(C)c1ccccc12 | 3.5µM*
Fc1ccc(Cc2nc3nccc(-c4ccc5c(c4)OCCCO5)n3n2)cc1 | 14µM*
CCNC(=O)CC1=CSC2=NC(C)=C(C(=O)OCC)C(c3cccc([N+](=O)[O-])c3)N12 (stereo not drawn) | -10%
O=C1NCc2ccccc2CC12CCN(Cc1ccc(Cl)s1)C2 (stereo not drawn) | -7%
CCCC(=O)NCC(c1ccc2c(c1)OCO2)N1CCN(c2ccc(F)cc2)CC1 (stereo not drawn) | -18%
CN1CCN(C(CN)C2CCCCC2)CC1 (stereo not drawn) | 28µM*
Cc1ccc(-c2nc(-c3cc4cccc(OCc5cccc(C)c5)c4oc3=O)no2)cc1 | 36%
CN(C)C[C@@H]1CN(Cc2ccccc2)C[C@H]1NC(=O)c1cn[nH]c1 | 25%
CNC(=O)[C@@H](c1ccccc1F)N1CCC[C@H]1C(=O)N1CCCCC1 | 7%[44.1 µM]
CCCCn1c(NCc2cc(Cl)ccc2O)nc2ccccc21 | 3.2µM*
SMILES | Pf Dd2 inh
COc1ccc(OC)c(NC(=O)c2oc3c(c2C)-c2nn(Cc4ccc(Cl)cc4)cc2CC3)c1 | 10µM*
O=C(NC[C@H]1Cn2c(-c3ccc(F)cc3)cnc2CO1)c1ccc(Cl)cc1 | i
COc1ccc(C2(C(=O)N3CCN4CCS(=O)(=O)N(C5CC5)C(=O)C4C3)CC2)cc1 (stereo not drawn) | -19%
c1ccc(C(CNc2nccc(-c3ccncc3)n2)N2CCOCC2)nc1 (stereo not drawn) | 2%
COc1cccc(CNC(=O)C2CCN(c3cc(C(F)(F)F)ncn3)CC2)c1 | -5%
O=C1CCSc2ccc(S(=O)(=O)Nc3cccc(C(F)(F)F)c3)cc2N1 | 35%
COCC1CN(C)CC12CCN(Cc1ccncc1)CC2 (stereo not drawn) | 13%
Cc1occc1C(=O)N1C[C@H]2OC(=O)N(CCCN3CCOCC3)[C@H]2C1 | -5%
COc1ccccc1NC(=O)C1c2ccccc2C(=O)N(Cc2ccccc2)C12CCCC2 (stereo not drawn) | 11µM*
COc1cc(NC2=N[C@H]3[C@@H](O)[C@H](O)C[C@H](C(=O)N(C)Cc4ccccc4)[C@H]3S2)cc(OC)c1 | -17%
C=CCC(=O)N1CCCC1C(=O)Nc1ccc(-c2cccc(OC)c2)cc1 (stereo not drawn) | -14%
O=C(O)c1cccc(C2CCCN(C(=O)CCCn3ccnc3)C2)c1 (stereo not drawn) | -22%
CCc1ccccc1NC(=O)N1CCC2(CC1)C(=O)N(CC(=O)NC(C)C)CN2c1ccccc1 | 0%
CN1C(=O)CC(C(=O)O)C12CCN(Cc1cn(C)nc1-c1ccccc1)CC2 (stereo not drawn) | -7%
CCc1nc2c(c(-c3ccc(Cl)cc3)n1)CN(Cc1cccc(F)c1)CC2 | 10µM*
Cc1cccc(-c2cnc3[nH]cc(CC(N)=O)c3c2)c1 | i
COc1ccc(C2(C(=O)NC3CCN(C(=O)N4CC5CC(C4)[C@H]4CCCC(=O)N4C5)CC3)CC2)cc1 (stereo partly drawn) | i
CC(=O)N1CCN(C(=O)C[C@@H]2C[C@@H](C(C)C)[C@H](CNC(=O)Nc3cccc(F)c3)C=C2C)CC1 | i
COc1cccc(C(=O)Nc2nc3ccc(S(=O)(=O)N4CCCC4)cc3s2)c1 | -15%
COc1ccccc1-c1ccc(CN2CCN(c3ccc(Cl)nn3)C(=O)C2)cc1 | -12%
Cc1ccc(-c2cc(C(=O)NCc3c(C)cc(C)[nH]c3=O)c3c(c2)N(C(C)C)CCO3)cc1 | -3%
CCOc1ccc(NC(=O)c2ccc3c(c2)N(CC)C2CCCN2C3=O)cc1 (stereo not drawn) | -9%
COc1ccc(CN[C@H]2C[C@H]3C(=O)NC[C@@H](CCC(=O)NCc4ccc(F)cc4)N3C2)cc1 | 6%
COCCNC(=O)CN1C(=O)c2cccnc2Sc2ccccc21 | -8%
Cc1ccc2oc(C(=O)N3CCC(c4nc5ccccc5s4)CC3)c(C)c2c1 | 31%
SMILES | Pf Dd2 inh
COc1cc(CN2CCN(Cc3ccc(-n4cccn4)cc3C)CC2CCO)cc(OC)c1 (stereo not drawn) | -11%
CCSc1ncc(Cl)c(C(=O)N2CCN(c3ccccc3OC)CC2)n1 | 34%
CNC(=O)[C@@H]1CN(C(=O)Cn2cc(C)cn2)C[C@H]1COC | 17%
CC(=O)Nc1ccc(-c2c(-c3cccc(C)c3)nn(-c3ccc(F)cc3)c2OC(C)=O)cc1 | -17%
Cc1noc([C@@H]2C[C@H](NC(=O)c3ccccc3)CN2C)n1 | -8%[44.1 µM]
Cc1ccc(-c2cc(C(=O)N3CCC(Cc4nncn4C(C)C)CC3)c3ccccc3n2)cc1C | 5µM*
CCOc1ccc(CNC(=O)c2cnc(SC)nc2CC)cc1 | i[5.79 µM]
CCCCN1C(=O)c2ccccc2C(C(=O)NCc2ccncc2)C12CCCCC2 (stereo not drawn) | -28%
COc1cc(C2c3c(-c4ccccc4O)n[nH]c3C(=O)N2CCO)ccc1OCC(C)C (stereo not drawn) | 10µM*
COc1cccc(CN2Cc3cc(NC(=O)Cc4ccccc4)ccc3OCC2=O)c1 | -13%
CNC(=O)[C@@H]1CN(S(=O)(=O)C(C)C)C[C@H]1COC | 4%
CCN(c1ccccc1)c1nnc(NC(=O)Nc2cccc(C(F)(F)F)c2)s1 | -6%
CC1(C)[C@H](Cc2cc(CN3CCCCC3)on2)C[C@@H]1NC(=O)c1ccccc1 | -5%[44.1 µM]
c1cncc(Nc2cc3c(cn2)CN(Cc2ccsc2)CCN3)c1 | 8.9µM*
COC(=O)c1ccc2c(c1)N(Cc1ccc(F)cc1)C(=O)c1ccccc1S2 | 5%
O=C(Cn1c(=O)n(Cc2ccc(C(=O)NCc3ccc4c(c3)OCO4)cc2)c(=O)c2ccccc21)Nc1ccccc1F | i
CC(C)Cc1nnc(NC(=O)C2CC(=O)N(c3n[nH]c4cccc(F)c34)C2)s1 (stereo not drawn) | 3%
CN(C(=O)Cc1cccc(Cl)c1)C1CCc2ccccc21 (stereo not drawn) | i
CCCNc1cc(N2CCC(CCC(=O)N3CCN(c4ccc(F)cc4)CC3)CC2)ncn1 | -8%
Cc1noc([C@@H]2CN(C(=O)COc3ccc(F)cc3)C[C@H]2CO)n1 | 7%
CN1CC2(CCCN(CC3CC3)C2)c2cc(C(=O)N3CC(O)C3)ccc21 (stereo not drawn) | -4%[44.1 µM]
